# Measurements as given in PubChem BioAssay (NCATS).
# Inconclusive results are not listed. Where a call stands in place of a potency, no number is given. A number with no mark means an inactive call. The source made the active and inactive calls. Calls come from the whole dose curve; as a rule, active = well fitted curve in the direction sought with a large enough effect; inconclusive = small, poorly fitted or top-dose-only effect, or another doubt; inactive = no such curve, though single readings can be large; an effect the other way counts as inactive or inconclusive. Where a SMILES comes first, the peptide text is derived from it. The star is where a group is joined. Cbz = O=C(OCc1ccccc1)*; CH2F = FC*
# Legend:
# [1] = tested on: Zika virus NS2B-NS3 protease; assay: Primary screen GU AMC qHTS for Zika virus inhibitors (AID 1347154); note: nearly all actives have a fitted effect of over 70% in size
# Procedure, shortened: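 Unlinked Zika NS2B hydrophilic domain/NS3 protease domain noncovalent complex (25 nM final) in 10 mM Tris-HCl pH 8.0, 0.01% Tween 20, with AMC peptide substrate. Fluorescence (ex 340, em 450 nm) change over 15 min, room temperature; percent inhibition fitted to 4-parameter Hill equation.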
# [2] = Primary qHTS for small molecule stabilizers of the endoplasmic reticulum resident proteome: Secreted ER Calcium Modulated Protein (SERCaMP) assay (AID 1508630); note: potency is the fitted concentration of half-maximal effect
# Procedure, shortened: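 GLuc-SERCaMP-expressing SH-SY5Y cells, pretreated 16 h with compound, are challenged with thapsigargin to empty ER calcium stores; after 4 h, coelenterazine is added directly to the medium and luminescence is imaged.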
SMILES,Potency [1],Potency [2],"activity change, negative = inhibition [1]","activity change, negative = inhibition [2]"
COc1ccc(CCNC(=O)C(=O)c2c[nH]c3ccccc23)cc1,inactive,inactive,–,–
CC(C)=CCN1CCC2(CCc3ccccc32)CC1,inactive,inactive,–,–
NC(N)=NCCNS(=O)(=O)c1cccc2cnccc12,inactive,inactive,–,–
CS/C(N)=C(C#N)/C(C#N)=C(\N)SC,inactive,inactive,–,–
Cc1nc(N=Nc2cc([N+](=O)[O-])ccc2Cl)c(COP(=O)(O)O)c(C=O)c1O,inactive,inactive,–,–
COC(=O)C[C@H](NC(=O)[C@H](C)NC(=O)[C@@H](NC(=O)OCc1ccccc1)C(C)C)C(=O)CF (Cbz-Val-Ala-Asp(OMe)-CH2F),inactive,inactive,–,–
CC(N)COC(=O)C(CCCCN)NC(=O)Cc1c(-c2ccc3ccccc3c2)[nH]c2c1ccc1ccccc12 (stereo unspecified),inactive,inactive,–,–
CC(=O)NC1C(OC2OC(CC(O)C3OC([N+]4=CCC(=O)NC4=O)C(O)C3O)C(O)C(O)C2NC(=O)/C=C/CCCCCCCCC(C)C)OC(CO)C(O)C1O (stereo unspecified),inactive,1000 nM (active),–,–
CCCCC/C=C\C/C=C\CCCCCCCC(=O)NCC(=O)O,–,–,18.9% [at 6.83 µM],-10.8% [at 3.88 µM]
CC(N)(C(=O)O)c1ccc(P(=O)(O)O)cc1 (stereo unspecified),inactive,inactive,–,–
COc1c(O)c2c(=O)cc(OC)c3c4c(OC)cc(=O)c5c(O)c(OC)c(C[C@@H](C)OC(=O)c6ccccc6)c(c(c1C[C@@H](C)OC(=O)Oc1ccc(O)cc1)c23)c54,–,–,10.7% [at 4.99 µM],121% [at 3.88 µM]
CCCCC[C@H](O)/C=C/[C@H]1C(=O)C=C[C@@H]1C/C=C\CCCC(=O)O,–,–,15.7% [at 6.83 µM],-10.1% [at 3.88 µM]
COc1c(O)cc2oc(-c3ccc(O)cc3)cc(=O)c2c1O,inactive,inactive,–,–
N[C@@]1(C(=O)O)CN[C@@H](C(=O)O)C1,inactive,inactive,–,–
CCCCCCCCCCCCC(O)C(=O)O (stereo unspecified),–,–,10.2% [at 6.83 µM],56.7% [at 3.88 µM]
CCCCCCCCCCCCCC(=O)N[C@H](C)[C@@H](O)c1ccccc1,–,–,6.45% [at 6.83 µM],-4.17% [at 3.88 µM]
CCCCC/C=C\C\C=C/C=C/C=C/[C@@H](SC[C@H](NC(=O)CC[C@H](N)C(=O)O)C(=O)NCC(=O)O)[C@@H](O)CCCC(=O)O,–,–,8.51% [at 0.59 µM],-14.5% [at 0.478 µM]
CCCCCCCC/C=C\CCCCCCCC(=O)OCC(CO)OC(=O)CCCCCCC/C=C\CCCCCCCC (stereo unspecified),–,–,-0.778% [at 6.83 µM],17.1% [at 3.88 µM]
COc1cc2ncnc(Nc3ccc(Cl)cc3F)c2cc1OC,inactive,inactive,–,–
CNc1ncnc2c1ncn2[C@H]1C[C@H](O)[C@@H](CO)O1,inactive,inactive,–,–
CC(C)OC(=O)c1cn(Cc2c(F)cccc2F)c2sc(-c3ccc(NC(=O)C(C)C)cc3)c(CN(C)Cc3ccccc3)c2c1=O,inactive,inactive,–,–
CCCCCCCCCCCCCCC(F)C(=O)O (stereo unspecified),–,–,19.7% [at 6.83 µM],10.1% [at 3.88 µM]
CCOC(=O)C12CC1/C(=N\O)c1ccccc1O2 (stereo unspecified),inactive,inactive,–,–
